Results filed as inconclusive are left out. Where a call stands in place of a potency, no number is given. Values without a mark were called inactive. Activity calls are given as the source filed them. Calls come from the whole dose curve; as a rule, active = well fitted cell-killing curve with a large enough effect; inconclusive = small, poorly fitted or top-dose-only effect, or effect the other way; inactive = flat fitted curve, though single readings scatter.
Legend:
Assay in all cases: Primary qHTS to identify gynecologic anti-cancer compounds using libraries of approved drugs and bioactive compounds (AID 1345084); note: nearly all actives have a fitted effect of over 55% in size
C33A = conditions: Gynecologic cancer cell panel viability, ATPlite luminescence, 48 h; series mostly up to 57.5 µM
In short: (§1)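 48 h compound exposure at 37 C, 5% CO2; five-point qHTS. ATPlite luminescence readout of cell ATP.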

CAOV3 = conditions: Gynecologic cancer cell panel viability, ATPlite luminescence, 48 h; series mostly up to 57.5 µM
In short: as §1

CASKI = conditions: Gynecologic cancer cell panel viability, ATPlite luminescence, 48 h; series mostly up to 57.5 µM
In short: as §1

Es-2 = conditions: Gynecologic cancer cell panel viability, ATPlite luminescence, 48 h; series mostly up to 57.5 µM
In short: as §1

HeLa = conditions: Gynecologic cancer cell panel viability, ATPlite luminescence, 48 h; series mostly up to 57.5 µM
In short: as §1

Hek293T = conditions: Gynecologic cancer cell panel viability, ATPlite luminescence, 48 h, control line for the selectivity index; series mostly up to 57.5 µM
In short: as §1
Potency is the fitted concentration of half-maximal effect.

C[C@H]1[C@H](C)CC[C@]2(C(=O)O[C@@H]3O[C@H](CO)[C@@H](O)[C@H](O)[C@H]3O)CC[C@]3(C(=O)O)C(=CCC4[C@@]5(C)CC[C@H](O[C@@H]6O[C@H](CO)[C@@H](O)[C@H](O)[C@H]6O)C(C)(C)C5CC[C@]43C)[C@H]12 (stereo partly specified)
activity change, negative = cytotoxicity (C33A): 2.9% [at 11.6 µM]
activity change, negative = cytotoxicity (CAOV3): 0.882% [at 11.6 µM]
activity change, negative = cytotoxicity (CASKI): 0.925% [at 11.6 µM]
activity change, negative = cytotoxicity (Es-2): -10.9% [at 11.6 µM]
activity change, negative = cytotoxicity (HeLa): 13.2% [at 11.6 µM]
activity change, negative = cytotoxicity (Hek293T): 3.39% [at 11.6 µM]

c1ccc(Nc2nc3c(s2)CCCc2[nH]ncc2-3)nc1
Potency (C33A): inactive
Potency (CAOV3): inactive
Potency (CASKI): inactive
Potency (Es-2): inactive
Potency (Hek293T): inactive

C/C(=C\CCC(C)(O)c1ccc(C)cc1)C(=O)O (stereo unspecified)
Potency (C33A): inactive
Potency (CAOV3): inactive
Potency (CASKI): inactive
Potency (Es-2): inactive
Potency (HeLa): inactive
Potency (Hek293T): inactive

COc1ccc(C)c2sc(NC(=O)c3ccncc3)nc12
Potency (C33A): inactive
Potency (CAOV3): inactive
Potency (CASKI): inactive
Potency (Es-2): inactive
Potency (HeLa): inactive
Potency (Hek293T): inactive

O=C(C1CC1)N1CC[C@@H](Cc2n[nH]c(=O)n2-c2ccc(-c3ccc4occc4c3)cc2)C1
Potency (C33A): inactive
Potency (CASKI): inactive
Potency (Es-2): inactive
Potency (HeLa): inactive
Potency (Hek293T): inactive

CCC[C@@H]1C[C@@H](C(=O)N[C@H](C(C)Cl)[C@H]2O[C@H](SC)[C@H](O)[C@@H](O)[C@H]2O)N(C)C1 (stereo partly specified)
Potency (C33A): inactive
Potency (CAOV3): inactive
Potency (CASKI): inactive
Potency (Es-2): inactive
Potency (HeLa): inactive
Potency (Hek293T): inactive

C[C@@H]1O[C@@H](O[C@H]2[C@H](O[C@H]3CO[C@@H](O[C@H]4CC[C@@]5(C)C(CC[C@]6(C)C5CC[C@]57OC[C@@]8(CC[C@](C)(CO)CC85)[C@H](O)C[C@]76C)C4(C)C)[C@H](O[C@@H]4O[C@H](CO)[C@@H](O)[C@H](O)[C@H]4O)[C@H]3O)O[C@H](CO)[C@@H](O)[C@@H]2O)[C@H](O)[C@H](O)[C@H]1O (stereo partly specified)
activity change, negative = cytotoxicity (C33A): -5.68% [at 11.6 µM]
activity change, negative = cytotoxicity (CAOV3): -8.26% [at 11.6 µM]
activity change, negative = cytotoxicity (CASKI): -2.01% [at 11.6 µM]
activity change, negative = cytotoxicity (Es-2): -8.3% [at 11.6 µM]
activity change, negative = cytotoxicity (HeLa): 0% [at 11.6 µM]
activity change, negative = cytotoxicity (Hek293T): 0.0587% [at 11.6 µM]

C#Cc1cnc2[nH]c(=O)n(C(CC)CC)c2n1
Potency (C33A): inactive
Potency (CAOV3): inactive
Potency (CASKI): inactive
Potency (Es-2): inactive
Potency (HeLa): inactive
Potency (Hek293T): inactive

CC1CCC2C(C(=O)O)=CC3C(O)C(C)(C)CC123 (stereo unspecified)
Potency (C33A): inactive
Potency (CAOV3): inactive
Potency (CASKI): inactive
Potency (Es-2): inactive
Potency (HeLa): inactive
Potency (Hek293T): inactive

O=c1c2cccnc2n(-c2cccc([N+](=O)[O-])c2)c(=O)n1Cc1ccncc1
Potency (C33A): inactive
Potency (CAOV3): inactive
Potency (CASKI): inactive
Potency (Es-2): inactive
Potency (HeLa): inactive
Potency (Hek293T): inactive

Cc1ccc(C(=O)Nc2ccc(Oc3cc4cnn(C)c4cc3-c3cn[nH]c3)c(F)c2)c(=O)n1-c1ccc(F)cc1
Potency (C33A): inactive
Potency (CAOV3): 8.91 µM (active)
Potency (Es-2): inactive

CC1=C(C)C(=O)OC(C(C)C2C(O)CC3C4C5OC5C5(O)CC(OC6OC(CO)C(O)C(O)C6O)CC(O)C5(C)C4CCC32C)C1 (stereo unspecified)
Potency (C33A): inactive
Potency (CAOV3): inactive
Potency (CASKI): inactive
Potency (Es-2): inactive
Potency (HeLa): inactive
Potency (Hek293T): inactive

CCOc1cc2ncc(C#N)c(Nc3ccc(OCc4ccccn4)c(Cl)c3)c2cc1NC(=O)/C=C/CN(C)C
Potency (C33A): inactive
Potency (CAOV3): inactive
Potency (Es-2): inactive
Potency (Hek293T): inactive

CCC(=O)O[C@]1(C(=O)CCl)[C@@H](C)C[C@H]2[C@@H]3C[C@H](F)C4=CC(=O)C=C[C@]4(C)[C@@]3(F)[C@@H](O)C[C@@]21C
Potency (C33A): inactive
Potency (CASKI): inactive
Potency (Es-2): inactive
Potency (HeLa): inactive
Potency (Hek293T): inactive

C=C[C@](C)(CC/C=C(\C)C(=O)O)O[C@@H]1OC[C@H](O)[C@H](O)[C@H]1O
Potency (C33A): inactive
Potency (CAOV3): inactive
Potency (CASKI): inactive
Potency (Es-2): inactive
Potency (HeLa): inactive
Potency (Hek293T): inactive

Oc1ccc([C@H]2COc3cc(O)ccc3C2)cc1
Potency (C33A): inactive
Potency (CAOV3): inactive
Potency (CASKI): inactive
Potency (Es-2): inactive
Potency (Hek293T): inactive

CC(C)Nc1cc(-c2c[nH]c(C(=O)N[C@H](CO)c3cccc(Cl)c3)c2)c(Cl)cn1
Potency (C33A): inactive
Potency (CAOV3): inactive
Potency (CASKI): inactive
Potency (HeLa): inactive
Potency (Hek293T): inactive

CCC(CC)n1ccc2c(C(=O)NCc3c(C)cc(C)[nH]c3=O)cc(C#N)cc21
Potency (C33A): inactive
Potency (CAOV3): inactive
Potency (CASKI): inactive
Potency (Es-2): inactive
Potency (HeLa): inactive
Potency (Hek293T): inactive

C[C@@H]1O[C@@H](O[C@H]2[C@H](O)[C@@H](C(=O)O)O[C@@H](O[C@H]3CC[C@@]4(C)C(CC[C@]5(C)C4CC=C4C6CC(C)(C)CC[C@]6(C(=O)O)CC[C@]45C)C3(C)C)[C@@H]2O[C@@H]2O[C@H](CO)[C@@H](O)[C@H](O)[C@H]2O)[C@H](O)[C@H](O)[C@H]1O (stereo partly specified)
activity change, negative = cytotoxicity (C33A): 0.0448% [at 11.6 µM]
activity change, negative = cytotoxicity (CAOV3): 1.71% [at 11.6 µM]
activity change, negative = cytotoxicity (CASKI): -2.17% [at 11.6 µM]
activity change, negative = cytotoxicity (Es-2): 0.67% [at 11.6 µM]
activity change, negative = cytotoxicity (HeLa): 6.77% [at 11.6 µM]
activity change, negative = cytotoxicity (Hek293T): -9.05% [at 11.6 µM]

O=C(c1ccc(F)cc1)C1CCN(CCn2c(=O)nc3n(c2=O)CCCC3)CC1
Potency (C33A): inactive
Potency (CAOV3): inactive
Potency (Es-2): inactive
Potency (HeLa): inactive
Potency (Hek293T): inactive

Clc1ccc(CN[C@H]2CCN(c3ncc(Br)cn3)C2)c(Cl)c1
Potency (C33A): inactive
Potency (CAOV3): inactive
Potency (CASKI): inactive
Potency (Es-2): inactive
Potency (HeLa): inactive
Potency (Hek293T): inactive

CCC/C=C/C(=O)O[C@H]1CC(C)(C)CC2[C@]13[C@H](O)O[C@@]21CCC2[C@@]4(C)CC[C@H](O[C@@H]5O[C@H](C(=O)O)[C@@H](O)[C@H](O[C@@H]6O[C@H](CO)[C@H](O)[C@H](O)[C@H]6O[C@@H]6O[C@@H](C)[C@H](O)[C@@H](O)[C@H]6O[C@@H]6OC[C@](O)(CO)[C@H]6O)[C@H]5O[C@@H]5O[C@H](CO)[C@H](O)[C@H](O)[C@H]5O)C(C)(C)C4CC[C@@]2(C)[C@]1(C)C[C@H]3OC(C)=O (stereo partly specified)
activity change, negative = cytotoxicity (C33A): -4.15% [at 6.55 µM]
activity change, negative = cytotoxicity (CASKI): 2.37% [at 6.55 µM]
activity change, negative = cytotoxicity (Es-2): 2.55% [at 6.55 µM]
activity change, negative = cytotoxicity (HeLa): -1.33% [at 6.55 µM]
activity change, negative = cytotoxicity (Hek293T): -6.65% [at 6.55 µM]

C1CCN2CC3C[C@@H](CN4CCCC[C@@H]34)[C@H]2C1
Potency (C33A): inactive
Potency (CAOV3): inactive
Potency (CASKI): inactive
Potency (Es-2): inactive
Potency (HeLa): inactive
Potency (Hek293T): inactive

C=CC1(C)CC2=CCC3C(C)(C(=O)O)CCCC3(C)C2CC1OC(C)=O (stereo unspecified)
Potency (C33A): inactive
Potency (CASKI): inactive
Potency (Es-2): inactive
Potency (HeLa): inactive
Potency (Hek293T): inactive

CC[C@H]1OC(=O)[C@H](C)[C@@H](O[C@H]2C[C@@](C)(OC)[C@@H](O)[C@H](C)O2)[C@H](C)[C@@H](O[C@@H]2O[C@H](C)C[C@H](N(C)C)[C@H]2O)[C@@](C)(O)C[C@@H](C)[C@@H]2N[C@@H](COCCOC)OC([C@H]2C)[C@]1(C)O
Potency (C33A): inactive
Potency (CAOV3): inactive
Potency (CASKI): inactive
Potency (Es-2): inactive
Potency (HeLa): inactive
Potency (Hek293T): inactive

C=C1[C@H]2[C@H](O[C@@H]3O[C@H](COC(=O)/C=C/c4cc(OC)c(O)c(OC)c4)[C@@H](O)[C@H](O)[C@H]3O)OC=C(C(=O)O)[C@H]2C[C@@H]1O
Potency (C33A): inactive
Potency (CAOV3): inactive
Potency (CASKI): inactive
Potency (Es-2): inactive
Potency (HeLa): inactive
Potency (Hek293T): inactive

Nc1ccn([C@@H]2C(F)=C(CO)[C@@H](O)[C@H]2O)c(=O)n1
Potency (C33A): inactive
Potency (CAOV3): inactive
Potency (CASKI): inactive
Potency (HeLa): inactive

C[C@@H]1C(=O)O[C@H]2CC34[C@H]5C[C@@H](C(C)(C)C)C36[C@@H](OC(=O)[C@@H]6O)O[C@@]4(C(=O)O5)[C@]21O (stereo partly specified)
Potency (C33A): inactive
Potency (CASKI): inactive
Potency (Es-2): inactive
Potency (HeLa): inactive
Potency (Hek293T): inactive

C=CC1C(O[C@@H]2O[C@H](CO)[C@@H](O)[C@H](O)[C@H]2O)OC=C(C(=O)OC)C1CC(=O)O (stereo partly specified)
Potency (C33A): inactive
Potency (CAOV3): inactive
Potency (CASKI): inactive
Potency (Es-2): inactive
Potency (HeLa): inactive
Potency (Hek293T): inactive

CCOC(=O)[C@H](CCc1ccccc1)CC1(C(=O)N[C@H]2CCc3ccccc3N(CC(=O)O)C2=O)CCCC1
Potency (C33A): inactive
Potency (CAOV3): inactive
Potency (CASKI): inactive
Potency (Es-2): inactive
Potency (HeLa): inactive
Potency (Hek293T): inactive

O=C(c1ccc(C#Cc2cccc(F)c2)cn1)N1CC2CC2C1 (stereo unspecified)
Potency (C33A): inactive
Potency (CASKI): inactive
Potency (Es-2): inactive
Potency (HeLa): inactive
Potency (Hek293T): inactive

OCCc1ccc(O[C@@H]2O[C@H](CO)[C@@H](O)[C@H](O)[C@H]2O)c(O)c1
Potency (C33A): inactive
Potency (CAOV3): inactive
Potency (CASKI): inactive
Potency (Es-2): inactive
Potency (HeLa): inactive
Potency (Hek293T): inactive

CCC(C)/C=C(C)/C=C/C1=CC2=C(Cl)C(=O)C(C)(OC(C)=O)C(=O)C2=CN1CCCC(=O)O (stereo unspecified)
Potency (C33A): inactive
Potency (CASKI): inactive
Potency (Es-2): inactive
Potency (HeLa): inactive
Potency (Hek293T): inactive

CC(C)C(C#N)O[C@@H]1O[C@H](CO[C@@H]2OC[C@](O)(CO)[C@H]2O)[C@@H](O)[C@H](O)[C@H]1O (stereo partly specified)
Potency (C33A): inactive
Potency (CAOV3): inactive
Potency (CASKI): inactive
Potency (Es-2): inactive
Potency (HeLa): inactive
Potency (Hek293T): inactive

CC1=C(CC(=O)O)c2cc(F)ccc2C1=Cc1ccc(S(C)(=O)=O)cc1
Potency (C33A): inactive
Potency (CASKI): inactive
Potency (Es-2): inactive
Potency (HeLa): inactive
Potency (Hek293T): inactive

From PubChem BioAssay (NCATS)
